Screens as filed in PubChem.
Hits are enriched below; roughly 1% of the tested compounds scored in any of these assays.
SNCA expr inhib = Primary qHTS assay for inhibitors of alpha-synuclein gene (SNCA) expression | Potency, µM (series often up to 57.2 µM), most hits filed as inhibitors | HEK-293 SNCA-luciferase knock-in, luminescence, 24 h | 140,000 tested, 0.17% active; further: nearly all actives have a fitted effect of over 45% in size
HEK293 viab = GF-AFC viability counterscreen for inhibitors of alpha-synuclein gene (SNCA) expression. 150,000 tested, 0.12% active. HEK-293-SNCA-luc viability, GF-AFC fluorescence, 24 h. AID 1671193, 2021. Potency, µM (series often up to 57.1 µM), hits mostly cytotoxic; further: nearly all actives have a fitted effect of over 30% in size
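HEK-293-SNCA-luc cells (1500/well) plated 24 h, then exposed 24 h to a dilution series; GF-AFC added 30 min at 37C, fluorescence 405/540 nm; normalised to medium-only and DMSO wells, Hill fit.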
GPT2 inh = Primary qHTS assay for inhibitors of Glutamate pyruvate transaminase 2 (GPT2); Alanine aminotransferase 2 (Homo sapiens), Q8TD30; Recombinant GPT2, coupled pyruvate oxidase/HRP Amplex Red fluorescence; Potency, µM (series often up to 57.7 µM), most hits filed as inhibitors; 100,000 tested, 0.25% active; AID 1671188, 2021; further: nearly all actives have a fitted effect of over 60% in size
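Fluorescence of coupled pyruvate oxidase/HRP/Amplex Red system (50uM Amplex, 30 min, dark) reports pyruvate formed by GPT2. Enzyme reaction: 10ng/uL GPT2, 2mM L-alanine, 250uM a-KG, 30 min room temperature, pH 7.5; 50uM AOA control.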
IP6K1 inh = Primary qHTS assay for small molecule inhibitors of Inositol hexaphosphate kinase 1 (IP6K1); Inositol hexakisphosphate kinase 1 (Homo sapiens), Q92551; IP6K1 kinase, ADP-Glo luminescence, 2 h; active compounds read low; activity change, % (series mostly up to about 58 µM); 140,000 tested, 0.81% active; in the data active means activity change below about -25%
Target sequence (Q92551 whole entry, looked up): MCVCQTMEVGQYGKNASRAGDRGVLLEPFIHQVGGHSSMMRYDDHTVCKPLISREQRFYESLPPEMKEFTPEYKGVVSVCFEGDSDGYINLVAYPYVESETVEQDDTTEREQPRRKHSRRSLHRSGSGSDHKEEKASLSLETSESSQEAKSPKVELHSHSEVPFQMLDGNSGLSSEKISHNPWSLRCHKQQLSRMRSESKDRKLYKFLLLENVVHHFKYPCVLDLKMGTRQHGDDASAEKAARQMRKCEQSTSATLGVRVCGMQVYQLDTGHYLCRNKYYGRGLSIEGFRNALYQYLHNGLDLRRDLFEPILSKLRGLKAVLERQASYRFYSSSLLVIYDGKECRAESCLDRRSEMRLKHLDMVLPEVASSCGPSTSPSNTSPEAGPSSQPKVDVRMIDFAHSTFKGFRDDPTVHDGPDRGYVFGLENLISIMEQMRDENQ
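ADP-Glo luminescence measures ADP made by human IP6K1 during a 2 h RT reaction with ATP/IP6 (mix at 1.3 mM/130 uM); top library doses 57.5 and 19.1 uM final.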
IP6K1 conf = Confirmatory qHTS assay for small molecule inhibitors of Inositol hexaphosphate kinase 1 (IP6K1). Potency, µM (highest dose often 49 µM), usual class: inhibitors. shares compounds with IP6K1 inh. recombinant IP6K1 kinase, ADP-Glo luminescence, 2 h. 1,200 tested, 13% active; further: nearly all actives have a fitted effect of over 65% in size
Large screens that a line does not name were inactive (follow-up assays come after a bar, where shown); ! = a repeat was not active. Unless noted, the call rests on the fitted dose curve; in most records, active means well fitted curve in the direction sought with a large enough effect; inconclusive means small, poorly fitted or top-dose-only effect, or another doubt; inactive means no such curve, though single readings can be large; an effect the other way counts as inactive or inconclusive.

O=C(NCc1ccccc1Cl)c1ccc2nnc(-c3ccoc3)n2c1	none
NC(=O)N1CCC(CC(=O)N2CCC([C@H]3c4ncc(Br)cc4CCc4cc(Cl)cc(Br)c43)CC2)CC1	SNCA expr inhib inconclusive (no result: IP6K1 inh)
COc1ccccc1-c1ccc(CN2CCC(NC(=O)C3CCCCC3)C2)cc1 (configuration not stated)	none (no result: SNCA expr inhib, HEK293 viab, GPT2 inh)
CCOC(=O)C1CCCN(C(=O)C2CCN(c3ccnc4ccnn34)CC2)C1 (configuration not stated)	none
C#C[C@]1(O)CC[C@H]2[C@@H]3CCc4cc(OC)ccc4[C@H]3CC[C@@]21C	IP6K1 inh -27 | IP6K1 conf inconclusive
Cc1ccc(CSc2oc(-c3cccs3)nc2S(=O)(=O)c2ccccc2)cc1	none (no result: GPT2 inh)
Fc1ccc(-c2ccc3ncc(Nc4ccc5c(c4)OCO5)n3n2)cc1	GPT2 inh inconclusive, IP6K1 inh -35 | IP6K1 conf inconclusive
C=CC(=O)Nc1cccc(Sc2nc(Nc3ccc(N4CCN(C)CC4)cc3)ncc2Cl)c1	HEK293 viab inconclusive
NC(=O)c1ccc(Nc2cnc3ccc(-c4ccccc4)nn23)cc1	IP6K1 inh -29 | IP6K1 conf inactive
CC(C)Nc1ccc2nnc(-c3ccc(F)cn3)n2n1	IP6K1 inh -26 | IP6K1 conf inactive
CN(Cc1ccccc1)C(=O)c1ccc(S(=O)(=O)Nc2ccccc2)cc1	none (no result: SNCA expr inhib, HEK293 viab, GPT2 inh, IP6K1 inh) | IP6K1 conf inactive
Cc1cc(C)cc(-c2ccc(CN3CCCC3C(=O)NC3CC3)cc2)c1 (configuration not stated)	SNCA expr inhib inconclusive
O=C(Cc1cccc(Cl)c1)N1CCN(c2nccc(Nc3ccccc3F)n2)CC1	none
Cc1cccc(Cn2cc(S(=O)(=O)c3ccc(Cl)cc3)c(=O)c3cc4c(cc32)OCO4)c1	none (no result: GPT2 inh)
O=S(=O)(c1ccc(Cl)cc1)c1nc(-c2cccs2)oc1N1CCCCC1	IP6K1 inh -27 (no result: GPT2 inh) | IP6K1 conf inactive
COc1ccc(NC(=O)CSc2nnc3scc(-c4ccc(Cl)cc4)n23)cc1	HEK293 viab inconclusive (no result: GPT2 inh)
Cc1noc(C)c1[S+](=O)([O-])NC1CCN(c2ccc3nnc(-c4ccccc4)n3n2)C1 (configuration not stated)	none (no result: SNCA expr inhib, HEK293 viab, GPT2 inh)
Cc1ccc(-c2ccccc2CN2CCC(C(=O)NCCc3ccccc3)CC2)cc1Cl	none
O=C1CO[C@H]2CN(c3ncccn3)C[C@H]2N1CC1CCCCC1	IP6K1 inh -27 | IP6K1 conf inactive
CCCCNC(=O)c1cc(Sc2ccc(OCC)cc2)nc2ccccc12	IP6K1 inh -25.7 (no result: GPT2 inh) | IP6K1 conf inactive
O=S(=O)(NC1CCN(c2ccc3nnc(-c4ccccc4)n3n2)CC1)c1cccs1	IP6K1 inh -27 (no result: SNCA expr inhib, HEK293 viab, GPT2 inh) | IP6K1 conf inconclusive
Cc1ccc(C(C(=O)N2CCC(Cc3noc(C)n3)CC2)N(C)C)cc1 (configuration not stated)	IP6K1 inh -27.0 | IP6K1 conf inactive
CC(C)CNC(=O)c1ccnc(-c2nnc3ccc(Nc4ccccc4)nn23)c1	IP6K1 inh -28 | IP6K1 conf inconclusive
CCn1cnc2c(=O)oc3ccc(S(=O)(=O)N4CCN(c5cc(C)ccc5C)CC4)cc3c21	IP6K1 inh -28 (no result: GPT2 inh) | IP6K1 conf inactive
Cc1cc(=O)n(CC(=O)NCCCc2ccccc2)c(N2CCc3ccccc3C2)n1	SNCA expr inhib inconclusive, GPT2 inh inconclusive
COc1cc2ncnc(Nc3cccc(Br)c3)c2cc1OC	none (no result: IP6K1 inh) | IP6K1 conf inconclusive
COc1cccc(C(=O)N2CC(N3C(=O)c4c(c(C)nn4-c4ccccc4)C3C(C)C)C2)c1 (configuration not stated)	none (no result: SNCA expr inhib, HEK293 viab, GPT2 inh)
CC(=O)c1cccc(NC(=O)Nc2nnc(N3CCCC3)s2)c1	IP6K1 inh -38.1 (no result: GPT2 inh) | IP6K1 conf inactive
CC(C)C(CO)Nc1nc(Nc2cc(N)cc(Cl)c2)c2ncn(C(C)C)c2n1 (configuration not stated)	HEK293 viab inconclusive (no result: SNCA expr inhib)
CCCOc1ccc(C(=O)Nc2c(C(=O)c3ccc(C)cc3)oc3ccccc23)cc1	none (no result: GPT2 inh)
O=C1OC2(c3ccccc31)c1cc(Br)c(O)c(Br)c1Oc1c2cc(Br)c(O)c1Br	IP6K1 inh -69 | IP6K1 conf 3.3µM
CCOc1ccc2oc(=O)cc(CN3CCN(C(=O)c4cccc(Cl)c4)CC3)c2c1	SNCA expr inhib inconclusive, IP6K1 inh -29 (no result: GPT2 inh) | IP6K1 conf inactive
Cc1ccc(C(=O)Oc2cc(-c3ccc4c(c3)OCO4)cc(=O)c3c(C)oc(C)c23)cc1	SNCA expr inhib inconclusive, HEK293 viab inconclusive, IP6K1 inh -54 (no result: GPT2 inh) | IP6K1 conf inconclusive
COc1ccccc1N1CCN(S(=O)(=O)c2ccc(F)c(C(=O)Nc3ccc(C)c(F)c3)c2)CC1	IP6K1 inh -28.1 (no result: GPT2 inh) | IP6K1 conf inactive
Cc1oc(C)c2c(=O)cc(-c3ccc4c(c3)OCO4)cc(OC(=O)c3cccc(Cl)c3)c12	none (no result: GPT2 inh)
COc1cc2ncnc(Nc3cccc(O)c3)c2cc1OC	none (no result: SNCA expr inhib)
Cc1nc(CC2CCN(C(=O)c3cc4c(s3)CCC(C)C4)CC2)no1 (configuration not stated)	none
Cc1ccc(NC(=O)c2cnn3c(C(F)F)cc(-c4ccccc4)nc23)c(C)c1	IP6K1 inh -50 (no result: GPT2 inh) | IP6K1 conf inactive
CC1CN(c2ccc(Cl)cc2)C(=O)CN1C(=O)CCn1cccc1 (configuration not stated)	IP6K1 inh -33.4 | IP6K1 conf inactive
O=C(NCCc1nc(-c2ccccc2)cs1)c1ccc2nccn2c1	HEK293 viab inconclusive, IP6K1 inh -41 | IP6K1 conf inconclusive
COc1ccc(CNC(=O)C(=O)NCC(c2ccco2)S(=O)(=O)c2ccc(Cl)cc2)cc1 (configuration not stated)	IP6K1 inh -29.0 (no result: GPT2 inh) | IP6K1 conf inactive
O=C(c1ccccc1OC(F)(F)F)N1C[C@@H](CO)[C@@H]2Oc3c(F)cccc3[C@@H]21	none (no result: SNCA expr inhib, HEK293 viab, GPT2 inh)
CN1CCC[C@@H]1c1cccnc1	IP6K1 inh -31 | IP6K1 conf inactive
CCC(=O)c1cc2c(cc1NC(=O)c1ccccc1F)OCCO2	none (no result: GPT2 inh)
Cn1ncc2c(C(=O)NCc3cccc(C(F)(F)F)c3)cc(-c3ccccc3C(F)(F)F)nc21	none (no result: SNCA expr inhib, HEK293 viab, GPT2 inh)
CC(C)Cn1c(=O)c2ccccc2n2c(CCC(=O)NCc3ccc(Cl)cc3)nnc12	IP6K1 inh -28 (no result: GPT2 inh) | IP6K1 conf inactive
Cc1cn(C)c(CC(=O)N2CCN(c3cccc(Cl)c3)CC2)c1C(=O)O	IP6K1 inh -25.6 (no result: GPT2 inh) | IP6K1 conf inactive
COc1ccc(NC(=O)CN2CCN(S(=O)(=O)c3ccc(Br)cc3)CC2)cc1	IP6K1 inh -30 (no result: GPT2 inh) | IP6K1 conf inactive
CCOC(=O)c1ccc(NC2SC(=O)N(Cc3cccc(C(=O)O)c3)C2=O)cc1 (configuration not stated)	IP6K1 inh -45.8 (no result: GPT2 inh) | IP6K1 conf inconclusive
COc1ccc(C2(C(=O)N(C)Cc3ccc(OC(F)(F)F)cc3)CCOCC2)cc1	none
CC(NC(=O)c1cccc2c1CCN2C(=O)Nc1ccccc1)c1cccnc1 (configuration not stated)	none
